Screens as filed in PubChem BioAssay.
An excerpt weighted towards active compounds, which were near 8.1% of everything screened.
NOMO-1 viab: STK33 inhibitor candidate reducing NOMO-1 cell viability; 37,000 tested, 7.5% active; NOMO-1 AML viability, CellTiter-Glo luminescence, 72 h; inhibition, % (no concentration beside the values); in the data active = inhibition above about 80%
Hedgehog inh: Sonic Hedgehog pathway inhibition | Shh-LIGHT2 Gli-luciferase reporter, 30 h | inhibition, % (no concentration beside the values) | 22,000 tested, 2.1% active;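 active = mean inhibition across valid replicates above about 65%, limit read from the data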;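 also: pathway switched on by Shh-conditioned medium diluted 1 in 25 in low serum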
PD-1 reverse act: reversal of PD-1 mediated T-cell inhibition; primary human CD4 T cells, PD-L1 beads, CellTiter-Glo 96 h; activation, % (test concentration not listed); 29,000 tested, under 10 active; AID 2316; call rule not given here;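 also: 0% = median vehicle wells and 100% = positive control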
MITF inh: inhibitors of MITF; 37,000 tested, 0.28% active; inhibition, % (concentration not given with the values); AID 2240; TRPM1 promoter luciferase, luminescence, 24 h; in the data active = inhibition above about 85%;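 also: human melanocyte line stably carrying TRPM1 promoter luciferase reporter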
The depositor's hits bear a star; ? = inconclusive; . = not tested or not shown; ! = not active in a repeat.

SMILES	NOMO-1 viab	Hedgehog inh	PD-1 reverse act	MITF inh
C[C@H]1CN([C@@H](C)CO)C(=O)Cc2cc(NC(=O)c3ccncc3)ccc2O[C@H]1CN(C)Cc1ccc(C(=O)Nc2ccccc2N)cc1	126.0*	.	-3.1	6.2
C[C@@H]1CN([C@@H](C)CO)C(=O)c2cccc(NC(=O)Nc3ccc(C(F)(F)F)cc3)c2O[C@@H]1CN(C)C(=O)Nc1ccccc1	111.7*	23.4	0.0	1.8
C[C@@H]1CN([C@H](C)CO)C(=O)Cc2cc(NC(=O)Cc3ccccc3)ccc2O[C@H]1CN(C)Cc1ccc(C(=O)Nc2ccccc2N)cc1	28.5	.	1.4	-12.7
COc1ccc(S(=O)(=O)Nc2ccc3c(c2)C(=O)N([C@@H](C)CO)C[C@H](C)[C@H](CN(C)Cc2ccc(Oc4ccccc4)cc2)O3)cc1	122.8*	40.2	.	46.7
CC(=O)c1cccc(NC(=O)CSC2=C(C#N)C(c3ccccc3C)C3=C(CCCC3=O)N2)c1 (centres undefined)	31.5	.	-5.8	37.2
CC(O)c1nc2ccccc2n1CCOc1ccc(F)cc1 (centres undefined)	11.0	.	.	1.5
O/N=C(/C(=N/O)c1ccccc1)c1ccccc1	-5.5	-19.3	1.4	-12.0
C[C@@H]1CN([C@H](C)CO)C(=O)Cc2cc(NC(=O)Nc3ccc(F)cc3)ccc2O[C@@H]1CN(C)Cc1ccc(C(=O)Nc2ccccc2N)cc1	97.3*	.	-1.2	-4.9
C[C@@H]1CCCCO[C@H](CN(C)Cc2ccc(Cl)c(Cl)c2)[C@@H](C)CN([C@H](C)CO)C(=O)c2cc(NC(=O)Nc3ccccc3)ccc2O1	?	42.4	-3.8	28.1
CC(=O)O[C@H]1CC[C@@]2(C)C(CC[C@]3(C)C2C(=O)C=C2C4[C@@H](C)[C@H](C)CC[C@]4(C(=O)O)CC[C@]23C)C1(C)C (some centres undefined)	7.5	-79.5	1.7	-9.0
Cc1ccc(S(=O)(=O)Nc2cccc3c2O[C@H](CN(C)Cc2ccc(C(=O)Nc4ccccc4N)cc2)[C@@H](C)CN([C@@H](C)CO)C3=O)cc1	120.7*	.	-1.4	33.3
COc1ccc(CCNC(=S)Nc2ccncc2)cc1OC	113.0*	.	-10.1	64.1
C[C@@H]1CN([C@@H](C)CO)C(=O)Cc2cc(NS(=O)(=O)c3ccc(F)cc3)ccc2O[C@@H]1CN(C)Cc1ccc(C(=O)Nc2ccccc2N)cc1	112.1*	.	0.0	24.9
C[C@H]1CN([C@@H](C)CO)C(=O)Cc2cc(NC(=O)Nc3cccc4ccccc34)ccc2O[C@@H]1CN(C)Cc1ccc(C(=O)Nc2ccccc2N)cc1	28.6	.	-1.3	5.5
Cc1ccc(S(=O)(=O)Nc2ccc3c(c2)CC(=O)N([C@H](C)CO)C[C@@H](C)[C@H](CN(C)Cc2ccc(C(=O)Nc4ccccc4N)cc2)O3)cc1	36.5	.	-0.5	-0.1
CC1(O)CC(=O)c2c(ccc3c2C(=O)c2cccc(O)c2C3=O)C1 (centres undefined)	95.2*	-28.8	0.4	11.0
Cc1ccccc1C1CC(=O)c2c(ccc3ccccc23)N1 (centres undefined)	139.7*	41.0	-1.7	53.3
O=c1c(=O)n2c(nn1CN1CCOCC1)sc1ccccc12	-9.1	3.0	4.1	-36.3
CCc1cccc(C)c1NC(=O)CSc1nnc(-c2ccncc2)n1-c1ccc(C)cc1	7.5	.	-0.7	3.6
COc1cc2ncnc(Nc3cccc(Cl)c3)c2cc1OC	89.5*!	-8.5	0.8	52.0
O=S(=O)(c1cccc2c(Cl)cccc12)N1CCCNCC1	89.6*	37.1	-3.0	-10.1
Cc1csc2sc(C=NCc3cccs3)c(C)c12	122.4*	-4.3	-3.6	-6.1
COc1cc(OC)c(NC(=O)CCN2C(=O)c3ccccc3C2=O)cc1Cl	-26.1	.	2.3	-21.5
COC(=O)COc1cccc(NC(=O)c2ccccc2Cl)c1	118.6*	.	.	11.2
Cc1nnc(SCC(=O)Nc2ccc([N+](=O)[O-])cc2)s1	27.2	.	1.2	2.7
SMILES	NOMO-1 viab	Hedgehog inh	PD-1 reverse act	MITF inh
C[C@@H]1CCCCO[C@@H](CN(C)Cc2ccc(Cl)c(Cl)c2)[C@@H](C)CN([C@H](C)CO)C(=O)c2cc(NC(=O)Nc3ccc(C(F)(F)F)cc3)ccc2O1	105.1*	.	-1.2	-4.4
C[C@@H]1CCCCO[C@@H](CN(C)Cc2ccc3c(c2)OCO3)[C@@H](C)CN([C@H](C)CO)C(=O)c2cc(NC(=O)Nc3ccc4c(c3)OCO4)ccc2O1	49.8	67.8*	0.7	8.9
CCOc1cc(N2CCOCC2)c(OCC)cc1NS(=O)(=O)CC	8.9	.	-0.2	-12.2
Cc1cc(C(=O)Nc2cccc3c2O[C@H](CN(C)Cc2ccc(C(=O)Nc4ccccc4N)cc2)[C@H](C)CN([C@@H](C)CO)C3=O)n(C)n1	128.0*	.	-3.6	5.3
Cc1ccc(CC(c2nc3ccccc3[nH]2)C(C)c2nc3ccccc3[nH]2)cc1 (centres undefined)	90.9*	.	.	63.1
COc1ccccc1/C=C(\C#N)c1ccc(C)cc1	16.7	-78.6	-0.8	-1.0
Cc1ccc(-n2c(C)nnc2SCC(=O)Nc2cccc(C(F)(F)F)c2)cc1	-7.5	.	-1.8	-8.1
Cc1cc2c(c(=O)n1CC1CCCO1)C(c1cccs1)C(C#N)=C(N)O2 (centres undefined)	11.0	.	0.4	-10.3
COc1ccc(S(=O)(=O)Nc2ccc3c(c2)C(=O)N([C@@H](C)CO)C[C@@H](C)[C@H](CN(C)Cc2ccc(-c4ccccc4)cc2)O3)cc1	122.2*	15.4	2.4	34.9
COc1ccc(NC(=O)c2cc(-c3ccccn3)nc3c(C)cc(C)cc23)c([N+](=O)[O-])c1	68.3	.	.	86.8*
C=C(C)C(=O)O[C@H]1[C@H]2C(=C)C(=O)O[C@@H]2C[C@@H](C)/C=C/C(=O)[C@](C)(O)[C@@H]1OC(C)=O	118.4*	-9.9	-13.5	89.8*
NC(=O)CSc1oc(-c2ccc(F)cc2)nc1S(=O)(=O)c1ccc(Cl)cc1	22.9	.	3.5	16.9
C[C@@H]1CN([C@H](C)CO)C(=O)c2cccc(NC(=O)c3ccncc3)c2O[C@@H]1CN(C)Cc1ccc(C(=O)Nc2ccccc2N)cc1	127.9*	.	-0.9	26.8
C[C@@H]1CN([C@@H](C)CO)C(=O)c2cccc(N(C)C)c2O[C@@H]1CN(C)Cc1ccc(C(=O)Nc2ccccc2N)cc1	127.7*	.	-1.8	12.2
C[C@@H]1CN([C@@H](C)CO)C(=O)c2cc(NC(=O)Nc3ccc4c(c3)OCO4)ccc2O[C@H]1CN(C)Cc1ccccc1	33.9	-20.7	.	-2.0
Cc1ccc(S(=O)(=O)Nc2cccc3c2O[C@@H](CN(C)Cc2ccc(C(=O)Nc4ccccc4N)cc2)[C@H](C)CN([C@@H](C)CO)C3=O)cc1	?	.	1.5	5.1
C[C@H]1CN([C@@H](C)CO)C(=O)Cc2cc(NS(=O)(=O)c3ccc(Cl)cc3)ccc2O[C@H]1CN(C)Cc1ccc(C(=O)Nc2ccccc2N)cc1	139.4*	.	-0.2	15.7
C[C@H](CO)N1C[C@H](C)[C@@H](CN(C)Cc2ccc(C(=O)Nc3ccccc3N)cc2)Oc2c(NC(=O)c3cnccn3)cccc2C1=O	118.1*	.	-2.1	15.9
CCC(C)NC(=O)Cn1cnc2c1c(=O)n(C)c(=O)n2C (centres undefined)	9.9	14.9	1.0	6.8
